TTR transcr act: increases transthyretin transcription; activation, % at 16.7 µM; SH-SY5Y TTR promoter Gaussia luciferase, luminescence; 100% = recombinant luciferase protein wells; 92,000 compounds, 1.3% hits;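 active = activation above the mean of all tested compounds plus 3 SD, cut at about 9.5% in these data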;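 note: cells exposed to compounds for one day before reading; 0% = median of all test compound wells on the plate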
TTR inh HuH7: counter-screen for TTR activators: TTR transcription inhibitors in HuH7 cells | shares compounds with TTR transcr act | HuH7 TTR promoter-Gaussia luciferase reporter, luminescence | 1,100 compounds, 4% hits | inhibition, % at 16.7 µM;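 active = average inhibition above the solvent-only control wells' mean plus 3 SD, cut at about 15% in these data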;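 note: 0% = cells with DMSO only and 100% = cells with inhibitor control FD; inhibitors lower well luminescence so higher value means more inhibition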
TTR up confirm: human TTR transcription activation, confirmation; AID 1117280; activation, % at 16.7 µM; SHSY5Y TTR promoter Gaussia luciferase, luminescence; 100% = purified Lucia enzyme wells, no cells; shares compounds with TTR transcr act; 1,100 tested, under 10 active;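 active = mean activation above a set limit taken from the earlier primary screen, cut at about 11% in these data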;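 note: 0% = DMSO-treated cells and 100% = recombinant Lucia luciferase without cells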
Active calls of the source: *. The sample as a whole holds a higher share of hits than the screen did.

SMILES | TTR transcr act | others
CC(=O)c1ccc(NC(=O)Nc2sc(NS(=O)(=O)c3ccccc3)nc2C)cc1 | 29.8* | TTR inh HuH7=-6.1;TTR up confirm=2.1
COc1ccccc1CNC(=O)CN(C)S(=O)(=O)c1ccc2c(c1)c(=O)n(C)c(=O)n2C | 5.8
CCOC(=O)c1sc(NC(=O)c2ccc(S(=O)(=O)N3CCOCC3)cc2)nc1-c1ccccc1 | -1.2
Cc1cccnc1NC(=O)c1nn(C)c2c1CS(=O)(=O)c1ccccc1-2 | 4.9
CCC(CC)n1c(C)cc(=O)n1C(CC)CC | -0.3
Cc1cc(NC(=O)c2cccc(Br)c2)no1 | -2.8
c1ccc2c(c1)ccn2CCCN1CCCCC1 | -0.5
CCOCCCNC(=O)Cn1cnc2c(cnn2-c2ccc(F)cc2)c1=O | -0.8
C[C@H]1[C@@H](OC(=O)NCc2cccc(C(F)(F)F)c2)CC[C@@]23CCCN2C(=O)CCC[C@@H]13 | 3.2
O=C(COC(=O)c1ccccc1OCc1ccccc1Cl)NC1CCS(=O)(=O)C1 (stereo not given) | 3.0
NNC(=O)C(=O)Nc1ccc(Cl)c(Cl)c1 | 0.4
CCN1C(=O)[C@H]2[C@@H](c3ccc(OC)cc3)N3C(=O)CN(Cc4ccccc4)C(=O)[C@@]3(Cc3ccccc3)[C@H]2C1=O | 5.4
COc1cccc(NC(=O)N2CCN(c3nc(-c4cccc(OC)c4)cs3)CC2)c1 | -4.1
CC(C)(C)OC(=O)N1C(=O)[C@](OC(=O)c2ccccc2)(c2ccc(F)cc2)c2ccccc21 | 21.1* | TTR inh HuH7=4.4;TTR up confirm=-0.8
COC(=O)[C@H](CCSC)NC(=O)Nc1ccc(C(C)C)cc1 | -1.1
COc1ccc(CC(=O)N2CCN(c3ccc(F)cc3)CC2)cc1 | 3.5
Nc1ncnc2c1ncn2CCN1CCOCC1 | 12.5* | TTR inh HuH7=-5.0;TTR up confirm=-0.3
Cc1ccc(C(C(=O)NC2CCCC2)N(Cc2cccnc2)C(=O)c2snc(C(N)=O)c2N)o1 (stereo not given) | -0.5
CC(C)OC(=O)C1=CNCC(C)(C)c2c1[nH]c1cc(F)ccc21 | -1.2
Cc1ccc(-c2nc(N)sc2CC(=O)OCC(=O)NC2CCCC(C)C2C)cc1 (stereo not given) | 14.9* | TTR inh HuH7=-11.1;TTR up confirm=1.0
CC(Sc1nnc(-c2cccnc2)n1C)C(=O)N1CCOCC1 (stereo not given) | 1.6
CCOc1ccc(S(=O)(=O)NC2CC2)cc1C(N)=O | -0.9
Cc1cccc(C)c1NC(=O)CNC(=O)C1CCCN(C(=O)c2ccc(Cl)cc2)C1 (stereo not given) | 26.2* | TTR inh HuH7=-6.6;TTR up confirm=-0.9
CCOc1ccccc1N1CCN(C(=S)NC(=O)C23CC4CC(CC(C4)C2)C3)CC1 | 9.7* | TTR inh HuH7=-21.6;TTR up confirm=0.3
COc1ccc2c(C#CCCO)c(-c3ccc(S(C)(=O)=O)cc3)sc2c1 | -2.6
SMILES | TTR transcr act | others
COc1cccc(CNC(=O)N2CCN(S(=O)(=O)c3ccc(Cl)cc3)CC2)c1 | 2.1
O=C(Nc1ccccc1)N(CCc1nc2ccccc2[nH]1)C1CCCC1 | 3.3
CCc1ccc(/C=C/C(=O)NC2=NCCS2)cc1 | -0.8
O=C(O)Cc1csc2ccccc12 | 11.8* | TTR inh HuH7=-10.5;TTR up confirm=0.6
CC(C)(C)c1ccc(C(=O)Nc2cc(Cl)ccc2C(=O)O)cc1 | -2.1
COc1ccc(CCNC(=O)Cn2cnc3c(nnn3Cc3ccccc3F)c2=O)cc1OC | 21.8* | TTR inh HuH7=-10.2;TTR up confirm=-0.9
CC(Oc1cc(-c2ccccc2)cc2ccccc12)C(=O)N1CCOCC1 (stereo not given) | -2.2
COc1cccc(OCc2cc(C(=O)N3CCCC3c3ccccn3)no2)c1 (stereo not given) | -1.3
Cc1ccc(OCCN2C(=O)C(=O)c3cccc(C)c32)cc1 | -2.8
Cc1nc(CN(C)c2ncnc3ccc(-c4ccc5c(c4)OCO5)cc23)cs1 | -0.8
O=C(NCCN1CCOCC1)c1cc(-c2ccc(F)cc2)on1 | 4.3
C#CCNC(=O)C[C@@H]1C[C@]2(C(=O)OCC)CCC3=C2N(CCC3)C1=O | -1.6
CCc1cccc(NC(=O)CN2C(=O)NC3(CCCCCCC3)C2=O)c1 | 3.2
